# Measured values: PubChem BioAssay AID463173 (ICCB-Longwood Screening Facility, Harvard Medical School, 2010)
# Values joined by “and” are separate entries in the source; they are usually repeats but may differ in a detail not shown here. Identical values can stand only once. Hit rate of the full screen: of about 52,000 compounds, about 4,300 (8.3%) were called active. Cut-off read from the data, not from the text of the source: active = survival mostly below about 52% (no sharp cut-off); inactive = mostly above about 56%. What follows is part of a selection rich in actives, with near analogues and random picks from the rest. Some compounds were tested as several samples or in several runs, with calls that do not always agree.
# Tested on: DeltatarO mutant
# Assay: S. aureus survival, RN4220 and DeltatarO strains – OD600, teichoic acid synthesis inhibitors, primary screen (AID 463173)
# Conditions: S. aureus RN4220 wild type/DeltatarO growth, OD600, 18 h, stronger effect = lower value, screened at 18.75 µg/mL (by protocol)
row,Structure (SMILES),survival
1,CC1(C)CC(=O)c2cc(C(=O)Nc3ccc(Br)cc3)c(=O)[nH]c2C1,70% (inactive)
2,Cc1cccc(C)c1OCCCCn1c(C2CC(=O)N(c3ccc(F)cc3)C2)nc2ccccc21 (centres undefined),77% (inactive)
3,Cc1ccc(Nc2cc(C)c(C#N)c3nc4ccccc4n23)cc1Cl,83% (inactive)
4,Cc1ccc(-c2nc(S(=O)(=O)c3ccc(C)cc3)c(N3CCCCC3)o2)cc1,0% (active)
5,COc1ccc(NC(=O)c2oc3ccccc3c2NC(=O)c2cc3ccccc3o2)cc1,89% (inactive)
6,CCN(CC)CCNC(=O)Cn1nc(C)c2c(C)n(-c3ccccc3)nc2c1=O,70% (inactive)
7,COC(=O)c1c(Oc2ccc(OC)cc2)nnc(-c2ccccc2)c1-c1ccccc1,101% (inactive)
8,COc1ccc(-c2[nH]c(-c3ccc(O)cc3)nc2-c2ccccc2)cc1,3% (active)
9,CCCC1=Nc2cc(C(=O)NCCc3ccc(OC)cc3OC)ccc2Sc2ccccc21,99% (inactive)
10,Cc1ccc(NC(=O)NCCOCCn2c(=O)oc3ccccc32)c(C)c1,70% (inactive)
11,CCOC(=O)C1CCN(C(=O)Cn2c(=O)oc3cc(S(=O)(=O)N4CCC(C)CC4)ccc32)CC1,133% (inactive)
12,O=C(CSc1cn(CC(=O)N2CCOCC2)c2ccccc12)Nc1ccccc1F,88% (inactive)
13,O=C(Cn1cc(C(=O)c2ccco2)c2ccccc21)Nc1ccccc1,41% (active) and 47% (inactive)
14,CCOc1ccccc1NC(=O)NCCn1c(=O)oc2ccc(C)cc21,71% (inactive)
15,COc1cc(NC(=O)C(Cc2ccccc2)NS(=O)(=O)c2cccc3nsnc23)cc(OC)c1 (centres undefined),72% (inactive)
16,Cc1ccc(C(=O)NCC(c2ccco2)S(=O)(=O)c2cccs2)cc1C (centres undefined),102% (inactive)
17,CCOC(=O)c1cnc2c(C)c(C)ccc2c1NCCCCCO,84% (inactive)
18,Cc1cccc(CNC(=O)CCCn2c(=O)c3cccn3c3ccc(F)cc32)c1,79% (inactive)
19,Cc1cc(C)c(NC(=O)CSc2nncn3c2cc2oc(C)cc23)c(C)c1,65% (inactive)
20,N#C/C(=C\c1ccc(Cl)cc1Cl)c1nc(-c2cccc(Cl)c2)cs1,79% (inactive)
21,CCOC(=O)c1c(C)n(C2CCCCC2)c2ccc(OCC(N)=O)cc12,69% (inactive)
22,COc1ccc2oc(=O)c(C(=O)NCCc3c(C)[nH]c4c(Cl)cccc34)cc2c1,62% (inactive)
23,O=C(NCc1ccccc1)c1cc2ccc3cccnc3c2[nH]1,80% (inactive)
24,Cc1ccc(CCNC(=O)Cn2ncc3c([nH]c4ccccc43)c2=O)cc1,102% (inactive)
25,Cc1ccccc1Nc1c(-c2ccsc2)nc2c(C)cccn12,8% (active)
26,CCc1ccc(OCC(=O)NCc2nc(-c3cccc(C)c3)no2)c(Br)c1,94% (inactive)
27,COc1ccc(-c2nc(-c3ccccc3)c(-c3ccc(F)cc3)[nH]2)c(OC)c1C,5% (active)
28,Cc1ccccc1N(C)S(=O)(=O)c1nnc(NC(=O)c2ccccc2F)s1,27% (active)
29,O=S(=O)(c1ccc(Cl)cc1)c1nc(-c2ccccc2Br)oc1N1CCOCC1,59% (inactive)
